Screens from PubChem.
Only some compounds are listed: those with a hit (about 2.4% of all), similar ones and a draw of the others.
PABP1 MLLE inh: inhibitors of microRNA-mediated deadenylation, human PABP1 MLLE binding. P11940. GST-MLLE / FITC-PAM2 fluorescence polarization. inhibition, % at 20 µM. 360,000 tested, 0.36% active. AID 588489; in the data active = inhibition above about 35%, passing the limit was not always enough
PERK inh: inhibitors of human PERK kinase. 220,000 tested, 0.17% active. inhibition, % at 5.6 µM. Q9NZJ5. CHO PERK-DD fusion, SEAP luminescence translation reporter. AID 1416;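 active = inhibition above the mean inhibition of all tested compounds plus 3 SD, set separately per screening campaign, cut at about 2.9% in these data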;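 also: PERK kinase domain activated by AP20187 dimerizer at 100 nM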
PfM18AAP inh: PfM18AAP enzyme inhibition. recombinant PfM18AAP, H-Glu-NHMec fluorogenic cleavage. inhibition, % at 7.35 µM. 290,000 tested, 1.2% active. AID 1822;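 active = inhibition above the campaign mean inhibition over all tested compounds plus 3 SD, cut at about 28% in these data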
eIF4H FP inh: inhibitors of RNA binding by human eIF4H; AID 2012; Q15056; eIF4H fluorescence polarization binding assay; 290,000 tested, 0.94% active; inhibition, % at 35 µM;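 also: calls also rest on retests at 20 µM and on dose response follow-up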
PABP FP inh: PABP-poly(A) binding inhibition | inhibition, % at 35 µM | 290,000 tested, 1% active | P11940 | PABP-poly(A) RNA binding, fluorescence polarization;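 also: calls also rest on retests at 20 µM and on dose response follow-up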
eIF4E-4G inh: inhibitors of eIF4E and eIF4G interaction in translation initiation; TR-FRET eIF4E-eIF4GI(517-606) binding, 2 h; P63073+Q04637; inhibition, % at 21.7 µM; AID 782; 220,000 tested, 0.37% active;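 active = inhibition above about 30%, limit read from the data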
Numbers stand for hits; – = inactive; ? = inconclusive; · = not tested or not shown; + = active, no number. Unless noted, no rule for the calls is given here.

SMILES	PABP1 MLLE inh	PERK inh	PfM18AAP inh	eIF4H FP inh	PABP FP inh	eIF4E-4G inh
COC(=O)[C@@]1(C)[C@H]2C(=O)N(Cc3ccccc3)C(=O)[C@H]2[C@H]2CN=C(SCC(=O)c3ccccc3)N21	43	·	·	·	·	·
O=C(COc1ncnc2ccc(Br)cc12)N1CCOCC1	–	–	–	1.0	66	–
C=CCc1cccc(/C=N/NC(=O)c2ccccc2Br)c1O	–	–	–	–	–	–
CCOC(=O)Cc1csc(NC(=O)CSc2nnc(-c3ccncc3)o2)n1	–	–	–	–	–	–
CC(O)C(C(=O)OCc1ccc([N+](=O)[O-])cc1)N1C(=O)c2ccccc2C1=O (stereo unspecified)	–	–	–	–	–	–
CC(=O)NNc1nc(-c2ccc(NC(C)=O)cc2)cs1	–	–	31	–	–	–
Cc1ccc(/C=C2\SC(=S)N(c3c(C)n(C)n(-c4ccccc4)c3=O)C2=O)cc1	47	–	–	–	–	–
CCN(CC)c1ccc(-c2c(C#N)c(N)nc(OC)c2C#N)cc1	–	–	–	60	72	–
C[C@H](O)[C@H](O)[C@H]1CNc2nc(N)[nH]c(=O)c2N1	89	·	·	·	·	·
O=C(NCCC1CCCCN1S(=O)(=O)c1ccccc1)C(=O)NCc1ccc(F)cc1 (stereo unspecified)	–	·	·	·	·	·
CCOC(=O)c1cccc(NC(=O)c2ccc(-n3cnnn3)cc2)c1	–	·	·	·	·	·
O=C(Nc1ccc(CN2CCOCC2)cc1)c1ccc(-c2ccc(Cl)cc2Cl)o1	–	–	–	–	–	95
Cn1c(Oc2ccccc2)c(C=O)c2ccccc21	–	–	–	–	–	–
S=c1[nH]nc(COc2ccccc2)n1/N=C/c1ccco1	–	–	28	–	–	–
O=C(O)CN1C(=O)/C(=C\c2cc(Br)ccc2OCc2ccc([N+](=O)[O-])cc2)SC1=S	–	·	–	68	38	·
Cc1cccc(NC(=S)NNC(=O)c2csc3c2CCCC3)c1	38	–	–	–	–	–
Cc1cc2nc3c(=O)n(CCc4ccccc4)c(=O)[nH]c3nc2cc1N	–	–	34	?	?	–
Cc1[nH]nc2ncc(C(=O)c3cc(F)ccc3O)cc12	–	–	–	–	–	–
COc1cc(C2CC(=O)N3CN(c4ccccc4C)CSC3=C2C#N)cc(OC)c1OC (stereo unspecified)	·	–	33	–	–	–
Cc1ccc(S(=O)(=O)C(C#N)c2nc3ccccc3nc2N2CCN(C)CC2)cc1C (stereo unspecified)	–	–	–	121.5	118.6	–
CC1CCCCN1C(=O)Cn1nnc(-c2cccnc2)n1 (stereo unspecified)	49	–	–	?	–	–
c1ccc2c(C3=NNC(=NC4CC4)SC3)c[nH]c2c1	–	–	32.0	–	–	–
O=C(c1cnc2sccn2c1=O)N1CCN(c2ccccc2Cl)CC1	–	–	–	–	–	98
N=C1/C(=C/c2ccco2)C(=O)N=C2SC(CC(=O)N3CCCC3)=NN12	–	·	–	78.6	48.2	·
O=C(COC(=O)c1ccc2c(c1)OCCO2)NCc1ccc(Cl)cc1	–	·	·	·	·	·
SMILES	PABP1 MLLE inh	PERK inh	PfM18AAP inh	eIF4H FP inh	PABP FP inh	eIF4E-4G inh
COC(=O)CSc1nnc(NC(=O)c2ccc3c(c2)OCO3)s1	–	·	–	–	–	·
CCN(Cc1ccncc1)Cc1c(O)ccc2cc(Br)ccc12	–	–	–	–	–	–
O=C(O)c1cccc(N2C(=O)c3cccc4cccc(c34)C2=O)c1	–	·	–	–	–	·
O=C(Nc1cccc(S(=O)(=O)N2CCCCCC2)c1)C1CCN(C(=O)c2ccc(F)cc2)CC1	–	·	·	·	·	·
CC[n+]1c(/C=C/c2c[nH]c3ccccc23)ccc2cc(C)ccc21	·	–	–	?	–	32
O=C(O)c1cccc(N2C(=O)c3cc([N+](=O)[O-])cc4cc([N+](=O)[O-])cc(c34)C2=O)c1	–	·	–	68	57	·
Nc1ccn(Cc2ccccc2)n1	–	–	–	–	–	–
Cc1ccc(SCC(=O)OCC(=O)N(C)CC(=O)Nc2ccccc2Cl)cc1C	–	·	–	–	–	·
NCCCCCNC(=O)c1[nH]cnc1C(=O)N[C@@H](Cc1ccccc1)C(=O)OCc1ccccc1	–	·	·	·	·	·
CC(=O)N1CCC(=NNc2nc3ccccc3s2)CC1	–	–	–	–	–	–
Oc1ccccc1C=NNc1nc2ccccc2s1	–	·	·	·	·	·
COc1ccc(-c2onc3ccc(Cl)cc23)cc1	–	–	–	51	68	–
O=C(CSc1nnc(NC(=O)c2ccco2)s1)NC1CCCCC1	–	–	–	–	–	–
Cc1cc(NC(=O)CSc2nnnn2-c2ccc(C)c(Cl)c2)no1	–	·	–	–	–	·
CC(=O)NNC(=O)c1sc(=S)n2c1[nH]c(=O)c1sccc12	–	–	–	54	18	–
O=C(NC(Sc1ccc(Cl)cc1)C(=O)O)c1ccccc1 (stereo unspecified)	40	·	·	·	·	·
COc1ccc2c(=O)c3c(=O)n(-c4ccc(C)cc4)c(-c4ccccc4)nc3oc2c1	·	–	–	–	–	–
CC1C2(C)OC(=N)C(C#N)(C(C)O2)C1(C#N)C#N (stereo unspecified)	64	–	–	–	–	–
c1coc(-c2ccnc3nc(-n4cccc4)nn23)c1	–	–	–	94	+	–
COc1cc(C(C[N+](=O)[O-])c2c(C)[nH]c3ccccc23)ccc1O (stereo unspecified)	–	–	29	–	–	–
O=[N+]([O-])c1ccc(NN=Cc2cccc(O)c2)nc1	–	·	·	·	·	·
CCN1CCN(C(=S)Nc2ccc(Cl)cc2)CC1	–	–	–	–	–	–
COc1ccc(CCN2C(=O)c3ccccc3NC2c2cc(Cl)c(O)c(OC)c2)cc1 (stereo unspecified)	–	·	–	–	–	·
CN=C1CC(SC)=C1c1ccc(C)cc1	–	–	–	–	–	–
COc1cc(OC)c(OC)cc1/C=N/Nc1nc2ccccc2[nH]1	–	–	–	–	–	–
CC(Oc1ccccc1F)c1nnc(SCC(=O)NCc2ccc3c(c2)OCO3)o1 (stereo unspecified)	–	·	·	·	·	·
COc1cc(-c2noc(C3CCCN(C(=O)c4c(F)cccc4F)C3)n2)cc(OC)c1OC (stereo unspecified)	–	·	–	–	–	·
O=c1cc(S(=O)(=O)Cc2ccccc2)[nH]c(=O)[nH]1	–	·	·	·	·	·
O=C(NNC(=O)C1CCCN(c2ncccn2)C1)c1ccncc1 (stereo unspecified)	–	–	–	–	–	–
